G9a inh: blocks human histone lysine methyltransferase G9a. 350,000 compounds, 8.8% hits. Potency, µM (top dose mostly 102 µM), inactives show at the highest dose activity, negative = inhibition, actives largely listed as inhibitors. G9a H3K9 monomethylation, AlphaScreen, 2 h. Q96KQ7; further: on the % scale 0 is the no-effect control and ±100 the full control effect; nearly all actives have a fitted effect of over 75% in size
Target sequence (Q96KQ7 913-1193 limits assumed): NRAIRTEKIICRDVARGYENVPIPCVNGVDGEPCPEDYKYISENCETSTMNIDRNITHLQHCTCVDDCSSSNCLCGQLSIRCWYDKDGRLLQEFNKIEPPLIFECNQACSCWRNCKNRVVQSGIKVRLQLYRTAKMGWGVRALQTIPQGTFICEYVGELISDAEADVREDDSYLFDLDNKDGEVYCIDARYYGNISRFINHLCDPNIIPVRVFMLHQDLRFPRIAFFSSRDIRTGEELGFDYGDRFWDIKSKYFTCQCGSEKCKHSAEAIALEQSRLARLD
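Quantitative HTS format: methyltransferase activity on a biotin-tagged H3K9 peptide is measured by AlphaScreen, using a rabbit anti-monomethyl-H3K9 antibody with streptavidin donor and anti-IgG acceptor beads. Final levels are 20 nM enzyme, 500 nM peptide, 20 uM SAM; 2 h RT.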
BAZ2B block: blocks human BAZ2B | Q9UIF8 | AlphaScreen BAZ2B-H3K14Ac peptide displacement | Potency, µM (series often up to 114 µM), for the others: at the highest dose activity change, negative = inhibition, most hits filed as inhibitors | 360,000 compounds, 4.4% hits | AID 504333; further: on the % scale 0 is the no-effect control and ±100 the full control effect; nearly all actives have a fitted effect of over 60% in size
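AlphaScreen displacement: compounds (up to 110uM) incubated 30 min at room temperature with a preformed 50 nM BAZ2B/50 nM biotinylated H3K14Ac peptide complex in PBS pH 7.4 with Tween-20. Donor and acceptor beads at 10 ug/mL final added, 20 min light-protected before reading.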
PLK1 PBD inh: inhibitors of human PLK1 polo-box domain binding | Potency, µM, for the others: max response, negative = inhibition, hits mostly inhibitors | 360,000 compounds, 2.8% hits | P53350 | Plk1 PBD binding of FITC phosphopeptide, fluorescence polarization; further: series mostly up to about 57 µM; on the % scale 0 is the no-effect control and ±100 the full control effect; nearly all actives have a fitted effect of over 65% in size
Sfp PPTase inh: inhibitors of Bacillus subtilis Sfp phosphopantetheinyl transferase; Q9F4F7; Biochemical Sfp PPTase activity, qHTS; Potency, µM, for inactives: largest response in the series, negative = inhibition, usual class: inhibitors; 310,000 compounds, 3.5% hits;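 further: the enzyme is Sfp with the accession as filed and its product quenches rhodamine fluorescence; 0% = enzyme reaction without inhibitor and -100% = no enzyme wells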
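Sfp 15 nM + cpd, 15 min RT; start w/ rhodamine-CoA 5 uM, BHQ-2-YbbR 12.5 uM (final); 50 mM Hepes pH 7.6, 10 mM MgCl2, 0.01% NP-40, 0.01% BSA; read 525/598 nm at 0 and 30 min.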
HP1b binding inh: inhibitors of HP1-beta chromodomain binding to methylated histone tails; 390,000 compounds, 0.56% hits; AlphaScreen HP1-beta / biotin-H3K9me3 peptide binding; P83916; AID 540317; Potency, µM (top dose mostly 114 µM), without a hit: top-dose activity change, negative = inhibition, usual class: inhibitors; further: nearly all actives have a fitted effect of over 70% in size
Target sequence (P83916 whole entry, looked up): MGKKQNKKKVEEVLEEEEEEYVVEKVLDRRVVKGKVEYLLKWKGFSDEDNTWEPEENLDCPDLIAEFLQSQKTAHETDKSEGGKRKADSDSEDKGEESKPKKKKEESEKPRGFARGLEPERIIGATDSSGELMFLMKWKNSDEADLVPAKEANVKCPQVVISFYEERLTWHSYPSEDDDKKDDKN
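Compound inhibition of the preformed complex between 50 nM HP1-beta and 50 nM biotinylated H3K9me3 peptide was read by AlphaScreen. Buffer was PBS pH 7.4 with 0.01% Tween-20. Incubations ran 30 min at room temperature, with 10 ug/mL donor/acceptor beads.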
JMJD2A Tudor inh: inhibitors of human JMJD2A Tudor domain; O75164; AlphaScreen JMJD2A-Tudor / H3K4me3 peptide binding; Potency, µM (titrated, usually from 114 µM), for the others: at the top dose activity change, negative = inhibition, hits mostly inhibitors; 390,000 compounds, 4.4% hits; AID 504339; further: on the % scale 0 is the no-effect control and ±100 the full control effect; nearly all actives have a fitted effect of over 50% in size
* marks the source's active call; other numbers are inactive results; ? = inconclusive; · = no result given; [ ] = dose if it differs, or a comment. In the library only some 12% were active in any assay of this set; here they are far more common. The call rests on the fitted dose curve; in most records, active means well fitted curve in the direction sought with a large enough effect; inconclusive means small, poorly fitted or top-dose-only effect, or another doubt; inactive means no such curve, though single readings can be large; an effect the other way counts as inactive or inconclusive. Potency means the concentration at half of the fitted maximal effect.

SMILES	G9a inh	BAZ2B block	PLK1 PBD inh	Sfp PPTase inh	HP1b binding inh	JMJD2A Tudor inh
CCOC(=O)CNC(c1ccccc1)c1cc(Br)ccc1NC(=O)c1ccc(Cl)cc1 (stereo not given)	-1%[59 µM]	2%	·	·	21%	-10%
C=C[C@](C)(O)CCC1C(=C)CC(O)C2C(C)(C)CCCC12C (stereo not given in full)	·	·	·	-1%	·	·
CCn1c2ccccc2c2cc(NC(=O)COC(=O)c3cc(S(N)(=O)=O)c(Cl)cc3Cl)ccc21	?	-12%	-6%	-10%	7%	-13%
COC(=O)c1cc2sc(Cl)cc2n1Cc1c(C)cc(C)cc1C	-3%[59 µM]	-29%	·	·	62%	3%
Cc1ccc(Cn2c(C3CCCN3c3nc(-c4ccc(F)cc4)cs3)nc3cc(Cl)c(Cl)cc32)cc1 (stereo not given)	·	·	-4%	·	-5%	-28%
O=C(c1ccc(-c2cccc([N+](=O)[O-])c2)o1)N1CCN(c2ccc([N+](=O)[O-])cc2)CC1	?	4%	-1%	·	1%	-13%
Cc1ccc(OCCCN2C(=O)C(=O)c3cc(C)ccc32)cc1	-4%	-19%	-21%	-3%	?	-9%
CC1C(=O)C(=O)C=CN1C (stereo not given)	?	·	·	45µM*	·	·
CC(=O)c1sc(Nc2cccc(C)c2)nc1C	39%	50µM*	-4%	12%	45%	0%
COc1ccc(CNC(=O)C[C@H]2C[C@H](C(=O)N3CCCCC3)[C@@]3(CCc4ccccc4)c4[nH]c5cc(-c6ccco6)ccc5c4CCN3C2=O)cc1OC	·	·	24µM*	·	-6%	?
Cc1ccc(-c2nc3ccccc3[nH]2)cc1NC(=O)c1ccc2c(c1)OCO2	?	-13%	-7%	22%	2%	-17%
CCC(CO)Oc1cc(NCc2cccc(F)c2)c2ncn(C(C)C)c2c1 (stereo not given)	·	·	-11%	·	-22%	?
Cc1cccc(NC(=O)c2oc3ccccc3c2NC(=O)c2cc(=O)c3ccc(C)cc3o2)c1	?	2%	·	·	-1%	-11%
O=C(CCC(=O)c1ccc(-c2ccccc2)cc1)Nc1cccnc1	50µM*	-9%	2%	-4%	43%	-12%
CCN(Cc1cccs1)C(=O)CN1C(=O)NC(c2ccccc2)(c2ccccc2)C1=O	7.9µM*	-4%	-13%	·	7%	-30%
COC(=O)c1cn[nH]c1NC(=S)Nc1ccc(Cl)c(Cl)c1	5%[59 µM]	5%	-4%	56µM*	5%	-2%
Cc1noc(Cn2c(=O)c3ccccc3n(CC(=O)Nc3cccc(Cl)c3C)c2=O)n1	-6%[59 µM]	-9%	·	·	9%	-14%
CCOC(=O)C1CCN(C(=O)CN2C(=O)COc3ccc(C(C)(C)C)cc32)CC1	-10%	-4%	-3%	10%	-7%	79µM*
Cc1oc2c(O)c(O)ccc2c(=O)c1-c1ccccc1	?	?	-8%	50µM*	17%	8.9µM*
CCN(CC)c1ccc(/C=N/N2CCN(Cc3ccccc3)CC2)c(O)c1	?	13µM*	1%	-4%	-77%	14µM*
Cc1ccc(-n2nnc(-c3nccs3)n2)cc1	2%[59 µM]	6%	4%	-6%	56%	-3%
CSc1ncccc1C(=O)N1CCCC(N2CCN(c3ccccc3F)CC2)C1 (stereo not given)	44%	1%	-15%	14%	19%	-12%
COc1c2occc2c(OC)c2c(=O)cc(C(F)(F)C(F)(F)F)oc12	7%[59 µM]	-2%	0%	33%	34%	-7%
CCCN1CCCc2cc(CN)ccc21	8.9µM*	45µM*	19µM*	?	?	4µM*
COCC(C)n1c(C)cc(C(=O)COC(=O)c2c(C)nn(-c3ccccc3)c2C)c1C (stereo not given)	50µM*	?	0%	-4%	?	?

Screening results as filed in PubChem BioAssay.
